PubChem BioAssay (NCI)
Compounds without any hit were thinned out: in the full panel of roughly 83,000, 20% have a hit.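 Testing used 96-well plates and a 48-hour single-concentration exposure. Example: -40 means 40% of the starting cells died.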 The source made the active and inactive calls. The calls were made as follows: active = growth percent below 10; inactive = the rest.

What was measured:
Assay in all cases: NCI-60 one-dose screen, 48 h (100 = growth as untreated, 0 = no growth, -100 = all killed)
Conditions in all cases: 10 µM unless noted
[1] = system: HCT-15 colon
[2] = system: HT29 colon
[3] = system: SNB-75 CNS
[4] = system: SNB-19 CNS
[5] = system: U251 CNS
[6] = system: PC-3 prostate
[7] = system: SK-MEL-5 melanoma
[8] = system: UACC-62 melanoma
[9] = system: LOX IMVI melanoma
[10] = system: SK-MEL-28 melanoma

Measured: growth

Cc1ccc(-c2cc(C(=O)N3N=C(c4ccc(N)cc4)CC3c3ccc(Cl)cc3)c3ccccc3n2)cc1 (stereo not given)
active: [2] -1.84% | [3] -4.36%
inactive: [1] 30.2% | [4] 42.1% | [5] 22.5% | [6] 15.4% | [7] 12.4% | [8] 39.2% | [9] 37.2% | [10] 72.6%

CCCCCCCCn1ccc2cc(NC(=O)Cn3cc(CN4CCN(CC)CC4)nn3)ccc21
inactive: [1] 22.5% | [3] 87.5% | [4] 61.4% | [6] 82.6% | [7] 78.1% | [10] 80.5%
active: [2] -26.4% | [5] 5.79% | [8] -78.2% | [9] -74.5%

N#Cc1c(-c2ccccc2)c(C#N)c2c(C#N)c(N)nn2c1N
active: [2] 8.55%
inactive: [1] 24.3% | [3] 52.1% | [4] 38.1% | [5] 20.3% | [6] 50.5% | [7] 24.7% | [8] 19.6% | [9] 35.6% | [10] 56.8%

CC1=NN(c2ccc(Cl)cc2)CC1(C)N=O (stereo not given)
inactive: [1] 27.4% | [2] 28.3% | [3] 75.7% | [4] 97.9% | [5] 91.5% | [6] 91.9% | [7] 95.4% | [8] 88.2% | [9] 28.1% | [10] 90.4%

O=C1Nc2ccc(F)cc2/C1=C\c1nc(-c2ccccc2F)n2ccccc12
inactive: [1] 26.3% | [2] 13.8% | [3] 95.8% | [4] 94.3% | [5] 73.5% | [6] 76.3% | [7] 89.7% | [8] 94.6% | [9] 61% | [10] 130%

O=C(Nc1cccnc1Nc1ccc(Cl)cc1)c1cn(Cc2ccc(F)cc2)nn1
inactive: [1] 95.4% | [2] 113% | [3] 94.6% | [4] 95.9% | [5] 99% | [6] 94.5% | [7] 100% | [8] 100% | [9] 104% | [10] 115%

COc1ccc(C/C(C)=C(/c2ccc(OCCN3CCCCCC3)cc2)c2ccc(OC(=O)NCc3ccccc3)cc2)cc1
inactive: [1] 60.6% | [2] 13.4% | [3] 90.7% | [4] 87.4% | [5] 71.8% | [6] 71.8% | [7] 91.2% | [8] 88.8% | [9] 52.3% | [10] 98.3%

CS(=O)(=O)Nc1cncc(-c2ccc3ncnc(Nc4ccc(F)c(Cl)c4)c3c2)c1
inactive: [1] 51.1% | [2] 20.7% | [3] 33% | [4] 42.9% | [6] 34.5% | [8] 34.6% | [9] 28.3% | [10] 42.7%
active: [5] 8.79% | [7] -50.1%

CC1(C)C2CC=C(/C=N/NC(=O)C3CCC(=O)N3)C1C2 (stereo not given)
inactive: [1] 104% | [2] 106% | [3] 91.6% | [4] 106% | [5] 101% | [6] 102% | [7] 101% | [8] 99.2% | [9] 96.9% | [10] 108%

CCOC(=O)c1ccc2c(c1)c1c(C)c3ccncc3c(C)c1n2C
active: [1] 0.188% | [2] 3.66% | [3] 2.3% | [4] 8.59% | [5] 0.292% | [7] -59.7% | [8] -64.4% | [9] -19.1% | [10] -28.3%
inactive: [6] 10.8%

C=CCCC(=O)N1C=CC(=O)[C@H](O)[C@@H]1/C=C/c1ccccc1
inactive: [1] 36.5% [100 µM] | [2] 39.4% [100 µM] | [3] 85% [100 µM] | [4] 44.5% [100 µM] | [5] 33% [100 µM] | [6] 51.2% [100 µM] | [8] 27.8% [100 µM] | [9] 27.9% [100 µM] | [10] 53.7% [100 µM]
active: [7] 0.433% [100 µM]

CCN(CC)c1ccc(N2C(=O)/C(=C/c3cccs3)SC2=S)cc1
inactive: [1] 102% | [2] 101% | [3] 93.9% | [4] 94.6% | [5] 89.1% | [6] 64.1% | [7] 93.8% | [8] 80.8% | [9] 88.8% | [10] 97.6%

COc1ccc(Cc2cnc(NC(=O)c3sc4ccccc4c3Cl)s2)cc1
active: [2] 8.15% | [3] 9.6%
inactive: [1] 15.9% | [4] 50.7% | [5] 20.8% | [6] 31.5% | [7] 27.8% | [8] 35.7% | [9] 45.9% | [10] 62.1%

COc1cccc2c(N=NC(=O)c3ccc(S(N)(=O)=O)cc3)c(O)[nH]c12
inactive: [1] 98.8% | [2] 106% | [3] 95.1% | [4] 97.1% | [5] 101% | [6] 99.1% | [7] 99.4% | [8] 99.8% | [9] 99.5% | [10] 112%

COc1ccc2cc(Cn3cc[n+](Cc4ccc5ccccc5c4)c3)ccc2c1
inactive: [1] 95.7% | [3] 18.9% | [4] 31.6% | [5] 16.1% | [6] 19% | [8] 15.2% | [9] 28.4% | [10] 11.7%
active: [2] -33.5% | [7] -24%

O=C(N=Nc1c(O)[nH]c2ccccc12)Nc1ccc(Cl)cc1
inactive: [1] 87.3% | [2] 93.5% | [3] 101% | [4] 89.3% | [5] 100% | [6] 89.8% | [7] 90.7% | [8] 75.7% | [9] 86.5% | [10] 91.5%

COc1cc(C(=O)/C=C/c2c(-c3cccs3)nc3ccccn23)cc(OC)c1OC
inactive: [4] 14.2%
active: [1] -7.46% | [2] -25.8% | [3] -4.3% | [5] 1.5% | [6] 7.19% | [7] -24.1% | [8] -33.1% | [9] -1.66% | [10] 8.11%

COc1ccc(/C=C/C(=O)c2ccc(NC(=O)CSc3nnc(-c4cc(-c5ccccc5)nc5ccccc45)n3-c3ccccc3)cc2)cc1
inactive: [1] 92.5% | [2] 98.1% | [3] 100% | [4] 101% | [5] 102% | [6] 89.9% | [7] 97.5% | [8] 87.3% | [9] 96.5% | [10] 98.4%

CS(=O)(=O)Nc1cc(-c2ccc3ncnc(Nc4ccc5c(cnn5Cc5cccnc5)c4)c3c2)cnc1Cl
inactive: [1] 84.7% | [2] 65.2% | [4] 60.1% | [5] 55.4% | [6] 52.2% | [7] 50.9% | [8] 25.9% | [9] 39.2% | [10] 29.4%
active: [3] -12.1%

COc1cccc(C(=O)OCC(O)C(=O)NC23CC4CC(CC(C4)C2)C3)c1 (stereo not given)
inactive: [1] 96.9% | [2] 101% | [3] 95.2% | [4] 97.2% | [5] 94.1% | [6] 93.3% | [7] 99.2% | [8] 93.4% | [9] 95.4% | [10] 104%

N#CC(C#N)N=Nc1ccc(Cl)cc1Cl
inactive: [1] 85% | [2] 81.8% | [3] 89.3% | [4] 102% | [5] 106% | [6] 78.7% | [7] 99.8% | [8] 69.6% | [9] 94.8% | [10] 70.3%

O=C(Nc1cccc(NC(=O)C2CCCCC2)c1)c1ccccn1
inactive: [1] 100% | [2] 90.4% | [3] 87% | [4] 111% | [5] 109% | [6] 104% | [7] 99.7% | [8] 96.8% | [9] 90.6% | [10] 103%

COc1ccc(Nc2ncc(C(N)=O)c(NCCCNC(=O)C3CCC3)n2)cc1
inactive: [1] 82.1% | [2] 70.7% | [3] 49.7% | [4] 75.5% | [5] 56.3% | [6] 62.8% | [7] 88.3% | [8] 77.8% | [9] 73.1% | [10] 94.2%

COc1ccc(C2=NN(C(C)=O)C(c3ccc(Oc4ccnc5cc(Cl)ccc45)c(OC)c3)C2)cc1 (stereo not given)
inactive: [1] 90.6% | [2] 15.1% | [3] 16.1% | [4] 73.1% | [5] 45.7% | [6] 56% | [7] 65.8% | [8] 54.7% | [9] 53.2% | [10] 35.8%

CCOC(=O)C1=C(c2ccccc2)N=c2s/c(=C/c3ccc(Br)cc3)c(=O)n2C1c1ccc(O)cc1 (stereo not given)
inactive: [1] 82.3% | [2] 87.6% | [3] 68.7% | [4] 86.7% | [5] 81.1% | [6] 64.1% | [7] 91.9% | [8] 76.1% | [9] 91.7% | [10] 92.5%

CCCCCSB(SCCCCC)c1ccccc1
inactive: [1] 96.8% | [2] 96.4% | [3] 78.7% | [4] 96.6% | [5] 99.7% | [6] 97.2% | [7] 105% | [8] 105% | [9] 96.8% | [10] 110%

C=NNc1ccccc1
inactive: [1] 87.4% | [2] 108% | [3] 90.9% | [4] 93.8% | [5] 88.1% | [6] 63.8% | [7] 98.8% | [8] 50.2% | [9] 62.8% | [10] 117%
